A short description of assay [1]: qHTS assay to identify small molecule antagonists of the thyroid receptor (TR) signaling pathway - cell viability counter screen (AID 743064). Further: nearly all actives have a fitted effect of over 50% in size. In outline:
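Compounds were tested on GH3.TRE-Luc cells in the presence of T3 at 1 nM final. Following 23.5 h at 37 °C, cell viability was quantified by CellTiter-Fluor.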
A general note: Quantitative high-throughput screening tests each substance at several concentrations.

Assay [2] can be described thus: qHTS assay to identify small molecule antagonists of the thyroid receptor (TR) signaling pathway (AID 743065). Further: series mostly up to about 70 µM; nearly all actives have a fitted effect of over 55% in size. The method in brief:
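GH3.TRE-Luc rat pituitary cells (two TREs driving luciferase) were dosed with compound, then stimulated with 1 nM T3 (final) for 23.5 h at 37 C. ONE-Glo luminescence was the read-out, with CellTiter-Fluor fluorescence as the cytotoxicity counter-screen.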

Assay [3] concerns thyroid hormone receptor (rat, GH3 cells). Nature of the assay: qHTS assay to identify small molecule agonists of the thyroid receptor (TR) signaling pathway (AID 743066; calls by dose curve).
The nature of assay [4]: qHTS assay to identify small molecule antagonists of the estrogen receptor alpha (ER-alpha) signaling pathway - cell viability counter screen (AID 743074; calls by dose curve;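 further: HEK293 cells carrying ER-alpha-UAS-bla reporter stimulated with 17beta-estradiol; nearly all actives have a fitted effect of over 45% in size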).
Assay [5] is described as follows: qHTS assay to identify small molecule antagonists of the estrogen receptor alpha (ER-alpha) signaling pathway using the BG1 cell line - cell viability counter screen (AID 743081).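 Further: compound given together with 17beta-estradiol as the ER stimulus; series mostly up to about 70 µM; nearly all actives have a fitted effect of over 45% in size.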
In another assay the target is Aromatase (Homo sapiens) (UniProt P11511). Nature of the assay: qHTS assay to identify aromatase inhibitors (AID 743083). Further: nearly all actives have a fitted effect of over 55% in size. Further: potency means the concentration at half of the fitted maximal effect. On activity, negative = inhibition: series mostly up to about 70 µM.
Chain of Aromatase (Homo sapiens) (P11511 whole entry, looked up): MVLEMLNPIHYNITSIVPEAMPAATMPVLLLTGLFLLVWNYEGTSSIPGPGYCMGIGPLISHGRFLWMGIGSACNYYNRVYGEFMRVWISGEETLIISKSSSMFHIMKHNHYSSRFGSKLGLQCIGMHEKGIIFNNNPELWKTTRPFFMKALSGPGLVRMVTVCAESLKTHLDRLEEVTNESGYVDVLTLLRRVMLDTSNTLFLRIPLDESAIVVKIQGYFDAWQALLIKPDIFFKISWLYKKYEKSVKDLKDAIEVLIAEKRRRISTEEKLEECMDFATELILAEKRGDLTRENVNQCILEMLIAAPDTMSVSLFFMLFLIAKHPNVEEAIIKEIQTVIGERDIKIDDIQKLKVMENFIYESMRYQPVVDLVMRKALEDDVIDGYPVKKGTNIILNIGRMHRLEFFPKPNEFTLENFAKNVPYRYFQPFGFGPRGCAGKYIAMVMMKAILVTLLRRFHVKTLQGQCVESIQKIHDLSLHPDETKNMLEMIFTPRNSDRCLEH
Assay [6] deals with Estrogen receptor (Homo sapiens) (UniProt P03372). Nature of the assay: qHTS assay to identify small molecule antagonists of the estrogen receptor alpha (ER-alpha) signaling pathway (AID 743069; active means well fitted curve in the direction sought with a large enough effect in the signal ratio in the repeat runs, not every such curve was filed as active; the % refers to the signal ratio). The method in brief:
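Beta-lactamase FRET fluorescence is read after 2 hr at room temperature with LiveBLAzer B/G substrate. Before that, ER-alpha-bla HEK293 cells sit 4 hr after plating, then receive compound plus 17beta-estradiol and incubate 18 hr at 37C.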

The target is the same in assay [7]. Nature of the assay: qHTS assay to identify small molecule agonists of the estrogen receptor alpha (ER-alpha) signaling pathway (AID 743075; calls by dose curve;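 further: HEK293 GripTite cells with ER-alpha and UAS-driven beta-lactamase reporter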).
For assay [8] the target is unchanged. Nature of the assay: qHTS assay to identify small molecule agonists of the estrogen receptor alpha (ER-alpha) signaling pathway using the BG1 cell line (AID 743079). Further: nearly all actives have a fitted effect of over 20% in size.
Assay [9] in a line: qHTS assay to identify small molecule antagonists of the estrogen receptor alpha (ER-alpha) signaling pathway using the BG1 cell line (AID 743080; calls by dose curve;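 further: BG1 cells stimulated with 17beta-estradiol alongside compound; series mostly up to about 70 µM; nearly all actives have a fitted effect of over 25% in size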). The method in brief: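 Seeding, 24 h rest, compound transfer from DMSO, 17beta-estradiol addition, 21.5 h incubation, CellTiter-Fluor (30 min, 37 C), then ONE-Glo (30 min, room temperature): this sequence was run on BG1-Luc-4E2 reporter cells.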

Inconclusive results are not listed. Values without a mark were called inactive. The source made the active and inactive calls. Unless noted, the call rests on the fitted dose curve; in most records, active means well fitted curve in the direction sought with a large enough effect in the repeat runs; inconclusive means weak or mixed curves; inactive means no such curve, though single readings can be large; an effect the other way counts as inactive or inconclusive.
On the % scale 0 is the no-effect control and ±100 the full control effect.

Chain of Estrogen receptor (Homo sapiens) (P03372 whole entry, looked up): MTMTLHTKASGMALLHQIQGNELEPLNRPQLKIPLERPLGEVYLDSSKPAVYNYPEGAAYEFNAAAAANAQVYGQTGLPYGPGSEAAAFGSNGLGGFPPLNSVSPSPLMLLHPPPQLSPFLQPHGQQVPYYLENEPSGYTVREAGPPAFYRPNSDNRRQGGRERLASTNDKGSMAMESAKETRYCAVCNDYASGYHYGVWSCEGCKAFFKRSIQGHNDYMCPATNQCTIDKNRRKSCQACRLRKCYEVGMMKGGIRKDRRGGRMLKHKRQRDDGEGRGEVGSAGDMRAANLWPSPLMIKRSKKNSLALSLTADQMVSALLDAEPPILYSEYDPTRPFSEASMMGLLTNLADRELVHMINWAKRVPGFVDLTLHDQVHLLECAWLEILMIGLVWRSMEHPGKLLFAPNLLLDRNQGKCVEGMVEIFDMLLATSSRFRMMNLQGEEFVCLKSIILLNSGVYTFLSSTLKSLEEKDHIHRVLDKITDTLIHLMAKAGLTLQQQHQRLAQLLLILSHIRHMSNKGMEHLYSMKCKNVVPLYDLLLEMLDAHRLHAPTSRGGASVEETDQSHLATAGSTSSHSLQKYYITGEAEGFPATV

With `FC(F)(F)c1ccccc1-n1ccnc1`, the Potency entry in assay [1] and in [2] was “inactive” throughout. In addition, the call in [3], in [4] and in [5] was inactive. For the same molecule, in the assay with Aromatase (Homo sapiens), the Potency is 6.68 µM (active).

Turning to `Oc1cn2c(n1)Nc1ccc(Cl)c(Cl)c1C2`, the Potency entry (in [1]; in assay [8]; in assay [9]; with Aromatase (Homo sapiens)) was “inactive” throughout. Moreover, the outcome in [3], in assay [6], in [4], in [7] and in assay [5] was inactive.

`COC(=O)[C@@H]1[C@H]2C[C@H]3c4[nH]c5ccccc5c4CCN3C[C@@H]2CC[C@@H]1O`: the Potency result (in assay [1]; in assay [8]; in assay [9]; with Aromatase (Homo sapiens)) was “inactive” throughout. In addition, the molecule was classed as inactive in [3], in assay [6], in [4], in assay [7] and in assay [5].

Regarding `CCc1ccc(C=O)cc1`, the Potency result (in assay [1]; in [2]; in the assay with Aromatase (Homo sapiens)) was “inactive” throughout. The result in [3], in assay [4] and in assay [5] was inactive.

For the molecule `CC(COC(C)(C)C)OCCCO` (stereo not given), the Potency result (in [1]; in assay [2]; with Aromatase (Homo sapiens)) was “inactive” throughout. Further, the molecule was called inactive in assay [4] and in assay [5].

`O=C(c1ccc(O)cc1)c1ccc(O)c(O)c1O`: the Potency result (in [1]; in assay [2]; with Aromatase (Homo sapiens)) was “inactive” throughout. Also, the molecule was classed as inactive in assay [3] and in assay [5].

In the case of `CN=C(NC#N)Nc1ccc(C2=NNC(=O)CC2C)cc1` (stereo not given), the Potency result (in assay [1]; in assay [2]; with Aromatase (Homo sapiens)) was “inactive” in each case. The outcome in assay [3], in [4] and in assay [5] was inactive.

With `CCCC/C=C/C=C\C=O`, the Potency entry (in assay [1]; in assay [8]; in [9]; with Aromatase (Homo sapiens)) was “inactive” in each case. In addition, the result in assay [3], in [6], in [4], in assay [7] and in assay [5] was inactive.

On to `CC(C)(C)NC(N)=O`, for which the Potency result (in assay [1]; in assay [8]; in assay [9]; with Aromatase (Homo sapiens)) was “inactive” in each case. Also, the molecule was classed as inactive in [3], in assay [6], in assay [4], in assay [7] and in [5].

`COC(=O)CCCCCCCC(=O)OC`: the Potency entry (in [1]; in assay [8]; in [9]; in the assay with Aromatase (Homo sapiens)) was “inactive” in each case. For the same molecule, the result in [3], in [6], in [4], in assay [7] and in [5] was inactive.

`CC(C)(C)c1n[nH]c(=S)n(N)c1=O`: the Potency result (in [1]; in [8]; in assay [9]; with Aromatase (Homo sapiens)) was “inactive” throughout. In addition, the result in assay [3], in [6], in assay [4], in assay [7] and in assay [5] was inactive.

For the molecule `O=C(CCNNC(=O)c1ccncc1)NCc1ccccc1`, the Potency result (in [1]; in assay [8]; in assay [9]; with Aromatase (Homo sapiens)) was “inactive” in each case. Further, the outcome in assay [3], in [6], in assay [4], in assay [7] and in assay [5] was inactive.

Turning to `CC(=O)c1sc(C)nc1C`, the Potency result (in assay [1]; in assay [2]; with Aromatase (Homo sapiens)) was “inactive” throughout. In addition, the result in assay [3], in assay [4] and in assay [5] was inactive.

On to `CC/C=C\CC1=C(C)CCC1=O`, for which the Potency entry (in [1]; in assay [2]; in the assay with Aromatase (Homo sapiens)) was “inactive” each time. The molecule was classed as inactive in [3], in assay [4] and in assay [5].

Consider `O=C(O)c1cc(Br)c(O)c(Br)c1`, for which the Potency result (in assay [1]; in assay [2]; with Aromatase (Homo sapiens)) was “inactive” each time. In addition, the call in assay [3], in [4] and in assay [5] was inactive.

Regarding `COC(=O)C1CC(=O)C(C(=O)OC)CC1=O` (stereo not given), the activity change, negative = cytotoxic in [1] is 29.4% [at 8.44 µM]. Moreover, the activity, negative = inhibition is -0.0159% [at 8.44 µM] in assay [2] and 8.29% [at 8.47 µM] in the assay with Aromatase (Homo sapiens). Also, the activation in [3] is -0.929% [at 8.08 µM]. The activity, negative = cytotoxicity in [4] is 10.1% [at 6.72 µM].

As for `NCCS`, the Potency result (in [1]; in assay [2]; with Aromatase (Homo sapiens)) was “inactive” throughout. Further, the outcome in assay [3], in assay [4] and in assay [5] was inactive.

On to `CC(C)(C)OC(=O)c1ccc(O)cc1`, for which the Potency result (in [1]; in assay [2]; in the assay with Aromatase (Homo sapiens)) was “inactive” in each case. In addition, the molecule was classed as inactive in assay [3], in [4] and in assay [5].

On to `CC(CN)CC(C)(C)CCN` (stereo not given), for which the Potency entry (in assay [1]; in assay [2]; with Aromatase (Homo sapiens)) was “inactive” in each case. Also, the call in assay [3], in [4] and in assay [5] was inactive.

`Cc1ccc(S(=O)(=O)O)c(C)c1`: the Potency entry (in assay [1]; in assay [8]; in [9]; in the assay with Aromatase (Homo sapiens)) was “inactive” throughout. The result in [6], in [4], in assay [7] and in assay [5] was inactive.

The values are drawn from PubChem BioAssay (Tox21).
